The target of one assay is PUM1 PUF domain R2-LWA (Homo sapiens, UniProt Q14671 828-1176, N899L;Y900W;Q903A). As to the kind of experiment: yeast three-hybrid, YBZ-1, SC-Leu-His + 0.5 mM 3-AT, 4 days. Particulars: tags: N-Gal4 AD-HA kept; label: inside an RPR1-promoter hybrid RNA with tandem MS2 sites; ssRNA. An outline of the steps:
(§1)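 The interaction score is the logarithmic change in variant frequency from input to selection. It uses log2, with a pseudocount of 1 for absent variants, and frequencies came from PCR-amplified, Illumina-sequenced repeat regions. The libraries were Pumilio-1 PUF domains randomized at the three base-contacting residues per repeat, co-expressed with matching RNA elements in strain YBZ-1 (LexA–MS2 coat fusion, HIS3 reporter). Plating lasted four days on SC-Leu (input) or SC-Leu-His + 0.5 mM 3-AT (selection).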
“GGCUAGAACUAGUGGAUCCCCCGGCGCCCGGCGGCUCGAGCCCGGGUAAGUGUAAAGAGUCUGCAUGCCGCCGGGCGCCAUGCCUGCAGGUCGACUCUAGAAAACAUG”: the binding signal is 2.94 log2 enrichment (interaction score).

“GGCUAGAACUAGUGGAUCCCCCGGCGCCCGGCGGCUCGAGCCCGGGUAAGUGUAAAAAGUCUGCAUGCCGCCGGGCGCCAUGCCUGCAGGUCGACUCUAGAAAACAUG”: the binding signal was 6.09 log2 enrichment (interaction score).

As for “GGCUAGAACUAGUGGAUCCCCCGGCGCCCGGCGGCUCGAGCCCGGGUAAGUGUAAAUAGUCUGCAUGCCGCCGGGCGCCAUGCCUGCAGGUCGACUCUAGAAAACAUG”, the binding signal is 1.62 log2 enrichment (interaction score).

For another assay, the target named is PUM1 PUF domain R5-RYA (Homo sapiens, UniProt Q14671 828-1176, C1007R;R1008Y;Q1011A). The assay is described as above. Particulars: tags: N-Gal4 AD-HA kept; label: inside an RPR1-promoter hybrid RNA with tandem MS2 sites; ssRNA. A digest of the protocol: as §1
Regarding “GGCUAGAACUAGUGGAUCCCCCGGCGCCCGGCGGCUCGAGCCCGGGUAAGUGUUAAUAGUCUGCAUGCCGCCGGGCGCCAUGCCUGCAGGUCGACUCUAGAAAACAUG”, the binding signal was 4.8 log2 enrichment (interaction score).

As for “GGCUAGAACUAGUGGAUCCCCCGGCGCCCGGCGGCUCGAGCCCGGGUAAGUGUAAAUAGUCUGCAUGCCGCCGGGCGCCAUGCCUGCAGGUCGACUCUAGAAAACAUG”, the binding signal is 1.12 log2 enrichment (interaction score).

With “GGCUAGAACUAGUGGAUCCCCCGGCGCCCGGCGGCUCGAGCCCGGGUAAGUGUCAAUAGUCUGCAUGCCGCCGGGCGCCAUGCCUGCAGGUCGACUCUAGAAAACAUG”, the binding signal is 4.95 log2 enrichment (interaction score).
